Bioassay records from PubChem.
LmPK inh = qHTS Assay for Inhibitors of Leishmania Mexicana Pyruvate Kinase (LmPK); Q27686; purified LmPK, Kinase-Glo ATP luminescence, 1 h; Potency, µM (doses to about 57.5 µM), hits mostly inhibitors; 290,000 compounds, 0.37% hits
Target sequence (Q27686 whole entry, looked up): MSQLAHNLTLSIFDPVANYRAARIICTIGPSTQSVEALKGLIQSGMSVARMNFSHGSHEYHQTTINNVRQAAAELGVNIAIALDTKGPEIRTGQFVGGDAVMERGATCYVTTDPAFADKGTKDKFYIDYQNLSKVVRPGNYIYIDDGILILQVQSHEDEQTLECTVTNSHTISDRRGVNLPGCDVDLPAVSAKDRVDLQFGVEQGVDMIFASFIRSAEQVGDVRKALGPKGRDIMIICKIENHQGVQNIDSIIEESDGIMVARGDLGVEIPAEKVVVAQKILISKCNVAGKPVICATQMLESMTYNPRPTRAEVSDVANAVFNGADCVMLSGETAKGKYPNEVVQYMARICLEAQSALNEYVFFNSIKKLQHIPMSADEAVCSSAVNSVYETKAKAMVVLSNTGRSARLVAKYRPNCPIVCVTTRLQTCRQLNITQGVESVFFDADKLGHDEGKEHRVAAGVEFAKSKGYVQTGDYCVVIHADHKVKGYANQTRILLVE
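In 50 mM imidazole pH 7.2 with 7 mM MgCl2, LmPK (0.1 nM) turned over PEP (0.5 mM) and ADP (0.1 mM) for 1 h at room temperature. Luciferase read-out of ATP.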
Tb PYK inh = qHTS of Trypanosoma Brucei Inhibitors; TbPYK enzyme, Kinase-Glo Plus ATP luminescence, 45 min; AID 624173, 2012; pyruvate kinase (Trypanosoma brucei), Q57TT1; Potency, µM (titrated, usually from 76.8 µM), hits mostly inhibitors; 410,000 compounds, 0.12% hits; note: nearly all actives have a fitted effect of over 50% in size
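Glycolytic pyruvate kinase of T. brucei was incubated with substrate, test compound and 130 uM ADP for 45 minutes at room temperature. Luminescent Kinase-Glo Plus signal was measured after 10 minutes.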
AmpC inh detg = qHTS Inhibitors of AmpC Beta-Lactamase (assay with detergent); P00811; AmpC hydrolysis of nitrocefin, absorbance 480 nm, 0.01% Triton; Potency, µM (top dose mostly 114 µM), usual class: inhibitors; 370,000 compounds, 0.041% hits; AID 485294, 2010; note: nearly all actives have a fitted effect of over 25% in size
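AmpC (5.3 nM in the dispensed reagent) in 20 mM phosphate pH 7.0 with 0.01% (detergent screen) or 0.0001% Triton X-100 was preincubated with compounds for 15 min at room temperature. Nitrocefin was then added from an 800 uM solution, and hydrolysis was followed at 480 nm.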
Giardia FBPA inh-1 = qHTS Assay for Inhibitors of Fructose-1,6-bisphosphate Aldolase from Giardia Lamblia. 290,000 compounds, 0.71% hits. A8B2U2. purified Giardia FBPA. AID 2451, 2010. Potency, µM (series often up to 59.6 µM), usual class: inhibitors; note: nearly all actives have a fitted effect of over 55% in size
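Giardia FBPA (40 nM reagent) was preincubated 10 min at RT with compound (up to 57.5 uM final), then substrate plus GAPDH/TPI/NAD/arsenate coupling system with diaphorase/resazurin was added; resorufin fluorescence (525/598 nm) was read after 20 min.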
RE007 growth inh = qHTS Assay for Inhibitors of the HIV-1 protein Vpr; AID 651644, 2012; S. pombe RE007 Vpr strain, BacTiter-Glo ATP luminescence, 24 h; Potency, µM (highest dose often 92.2 µM), hits mostly inhibitors; 360,000 compounds, 0.21% hits; active = well fitted falling curve with a large enough effect; inconclusive = small, poorly fitted or top-dose-only effect; inactive = no such curve, though single readings can be large or run the other way; note: nearly all actives have a fitted effect of over 50% in size
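Fission yeast RE007 carrying one integrated HIV-1 vpr copy, seeded at OD 0.01 in PMG+AL medium with 23 nL pinned compound. Grown 24 h at 30 degrees; viability read by BacTiter-Glo luminescence after 5 min.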
AmpC inh no detg = qHTS Inhibitors of AmpC Beta-Lactamase (assay without detergent); P00811; AmpC nitrocefin hydrolysis, absorbance 480 nm, 0.0001% Triton; Potency, µM (series often up to 57.1 µM), most hits filed as inhibitors; 330,000 compounds, 0.52% hits; AID 485341, 2010; note: nearly all actives have a fitted effect of over 20% in size
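AmpC (5.3 nM in the dispensed reagent) in 20 mM phosphate pH 7.0 with 0.01% (detergent screen) or 0.0001% Triton X-100 was preincubated with compounds for 15 min at room temperature. Nitrocefin was then added from an 800 uM solution, and hydrolysis was followed at 480 nm.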
Giardia growth = qHTS Assay for Inhibitors of Fructose-1,6-bisphosphate Aldolase from Giardia Lamblia: Giardia lamblia growth inhibition | shares compounds with Giardia FBPA inh-1 | Giardia lamblia trophozoite growth inhibition | Potency, µM (titrated, usually from 57.5 µM), most hits filed as inhibitors | 1,500 compounds, 5% hits | AID 2785, 2010;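 note: trophozoites exposed to compound for 48 h at 37 °C; nearly all actives have a fitted effect of over 70% in size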
Mammal cell tox = qHTS Assay for Inhibitors of Fructose-1,6-bisphosphate Aldolase from Giardia Lamblia: Mammalian cellular toxicity; shares compounds with Giardia FBPA inh-1; mammalian cell viability counter-screen, qHTS; Potency, µM (top dose mostly 57.5 µM), most hits filed as inhibitors; 1,500 compounds, 4% hits; AID 2786, 2010;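 note: Chinese hamster ovary cells used as mammalian cytotoxicity surrogate; viability measured as cellular ATP by luminescence; compound exposure lasted 48 h before reading; nearly all actives have a fitted effect of over 60% in size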
Giardia FBPA inh-2 = qHTS Assay for Inhibitors of Fructose-1,6-bisphosphate Aldolase from Giardia Lamblia: Primary screen confirmation; shares compounds with Giardia FBPA inh-1; purified Giardia aldolase enzyme activity, qHTS; Potency, µM (titrated, usually from 57.5 µM), usual class: inhibitors; 1,500 compounds, 5% hits; note: nearly all actives have a fitted effect of over 45% in size
Rabbit FBPA inh = qHTS Assay for Inhibitors of Fructose-1,6-bisphosphate Aldolase from Giardia Lamblia: Rabbit FBPA Selectivity; 1,500 compounds, 4% hits; Rabbit muscle FBPA enzyme inhibition, selectivity counter-screen; Potency, µM (series often up to 57.5 µM), hits mostly inhibitors; shares compounds with Giardia FBPA inh-1; note: nearly all actives have a fitted effect of over 60% in size
GAPDH counter = qHTS Assay for Inhibitors of Fructose-1,6-bisphosphate Aldolase from Giardia Lamblia: Coupling assay counterscreen confirmation; shares compounds with Giardia FBPA inh-1; GAPDH coupling enzyme counterscreen, biochemical, qHTS; Potency, µM (titrated, usually from 57.5 µM), actives largely listed as inhibitors; 1,500 compounds, 6% hits; AID 2795, 2010; note: nearly all actives have a fitted effect of over 55% in size
Of the large screens only hits and unclear results are named; the others gave an inactive call (follow-up assays come after a bar, where shown); [ ] = remark or other dose. Most compounds without a hit are left out; they make up all but 1.4% or so of the library. Unless noted, calls come from the whole dose curve; as a rule, active = well fitted curve in the direction sought with a large enough effect; inconclusive = small, poorly fitted or top-dose-only effect, or another doubt; inactive = no such curve, though single readings can be large; an effect the other way counts as inactive or inconclusive.

Cc1cc(C(=O)N2CCN(c3cccc(C)c3C)CC2)c2c(C)nn(-c3ccccc3)c2n1	none (no result: LmPK inh, Giardia FBPA inh-1, RE007 growth inh, AmpC inh no detg)
COc1ccc(Br)cc1CN1CCN(C(=O)c2ccco2)CC1	Giardia FBPA inh-1 28µM | Giardia growth inconclusive | Mammal cell tox inactive | Giardia FBPA inh-2 inactive | Rabbit FBPA inh inactive | GAPDH counter inactive
O=C(NC(=S)Nc1ccc(CN2CCOCC2)cc1)c1cccc(F)c1	Giardia FBPA inh-1 11.2µM | Giardia growth inactive | Mammal cell tox inactive | Giardia FBPA inh-2 inactive | Rabbit FBPA inh inactive | GAPDH counter inactive
CN1C(=O)/C(=C2\SC(=S)N(NC(=O)c3cccnc3)C2=O)c2ccccc21	Giardia FBPA inh-1 7.08µM | Giardia growth 11.2µM | Mammal cell tox inactive | Giardia FBPA inh-2 inactive | Rabbit FBPA inh inactive | GAPDH counter inactive
O=c1c(CO)cc(CO)cc(CO)c1O	Giardia FBPA inh-1 inconclusive | Giardia growth inactive | Mammal cell tox inactive | Giardia FBPA inh-2 inactive | Rabbit FBPA inh inactive | GAPDH counter inactive
CN(C)/C=N/c1nc(Sc2ccc(C(F)(F)F)cc2[N+](=O)[O-])n[nH]1	none
C[C@H](NC(=O)[C@H]1N2C(=O)c3ccccc3C2SC1(C)C)C(=O)N1CCN(C)CC1 (stereo partly drawn)	none
COc1ccc(-c2cn3c(n2)sc2cc(C(=O)NC4CCCc5ccccc54)ccc23)cc1 (stereo not drawn)	none (no result: LmPK inh, Giardia FBPA inh-1, RE007 growth inh, AmpC inh no detg)
O=C1c2ccccc2C(=O)c2ccccc21	none (no result: LmPK inh, AmpC inh detg, RE007 growth inh, AmpC inh no detg)
Cc1ccc(OCCCN2CCOCC2)cc1	AmpC inh detg inconclusive, Giardia FBPA inh-1 20µM | Giardia growth inconclusive | Mammal cell tox inactive | Giardia FBPA inh-2 inactive | Rabbit FBPA inh inactive | GAPDH counter inactive
Cc1ccccc1CN1CCN(C(=O)c2ccco2)CC1	Giardia FBPA inh-1 25µM | Giardia growth inactive[10.4 µM] | Mammal cell tox inactive | Giardia FBPA inh-2 inactive | Rabbit FBPA inh inactive | GAPDH counter inactive
CCn1c(CSc2nc3ccccc3s2)n[nH]c1=S	LmPK inh inconclusive, Tb PYK inh inconclusive
NC(c1ccccc1)c1cccnc1 (stereo not drawn)	Giardia FBPA inh-1 10µM | Giardia growth inactive | Mammal cell tox inactive | Giardia FBPA inh-2 inactive | Rabbit FBPA inh inactive | GAPDH counter inactive
COc1cc(CN2CCN(Cc3ccco3)CC2)cc(OC)c1	Giardia FBPA inh-1 14.1µM | Giardia growth inconclusive | Mammal cell tox inactive | Giardia FBPA inh-2 inactive | Rabbit FBPA inh inactive | GAPDH counter inactive
Cc1cccc(OCCSc2nc(N)cc(N)n2)c1	Giardia FBPA inh-1 16µM | Giardia growth inactive | Mammal cell tox inactive | Giardia FBPA inh-2 inactive | Rabbit FBPA inh inactive | GAPDH counter inactive
